In all, about 400,000 compounds went through this assay and about 3,700 (0.93%) were called active. Not shown: some 3% with an inconclusive outcome. The call rests on the fitted dose curve; in most records, active means well fitted inhibition curve with a large enough effect; inconclusive means small, poorly fitted or top-dose-only effect, or another doubt; inactive means no such curve, though single readings can be large or run the other way. The full list was thinned out, with actives kept by preference.

In PubChem BioAssay AID504847 (National Center for Advancing Translational Sciences (NCATS), 2011) one finds max response, negative = inhibition and Potency data, which are given here for 86 molecules.
On the % scale 0 is the no-effect control and ±100 the full control effect; potency means the concentration at half of the fitted maximal effect.

Vitamin D3 receptor (Homo sapiens), sequence (P11473 whole entry, looked up): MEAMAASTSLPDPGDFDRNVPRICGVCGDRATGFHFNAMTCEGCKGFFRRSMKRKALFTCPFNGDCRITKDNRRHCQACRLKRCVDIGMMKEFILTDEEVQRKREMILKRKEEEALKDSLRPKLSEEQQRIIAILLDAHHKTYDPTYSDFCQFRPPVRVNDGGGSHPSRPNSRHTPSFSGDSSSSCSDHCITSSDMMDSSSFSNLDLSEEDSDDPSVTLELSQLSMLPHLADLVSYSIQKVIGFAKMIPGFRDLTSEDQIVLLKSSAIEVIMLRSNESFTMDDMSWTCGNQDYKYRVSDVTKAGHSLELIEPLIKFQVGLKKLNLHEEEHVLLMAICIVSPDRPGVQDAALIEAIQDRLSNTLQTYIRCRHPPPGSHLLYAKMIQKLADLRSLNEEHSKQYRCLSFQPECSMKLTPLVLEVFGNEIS

The target of the assay is Vitamin D3 receptor (Homo sapiens) (UniProt P11473). The experiment in a line: Inhibitors of the vitamin D receptor (VDR): qHTS. The following applies: VDR-SRC2-3 peptide fluorescence polarization, 2 h; max response, negative = inhibition: active compounds read low. The method in brief:
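The screen uses fluorescence polarization to detect compounds that interfere with recruitment of the SRC2-3 coactivator peptide to VDR; plates are read after 2 h at room temperature.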
A general note: Quantitative high-throughput screening tests each substance at several concentrations.
Consider `Cc1ccc(CS(=O)(=O)CCC(=O)NCc2ccc(F)cc2)cc1`, for which the max response, negative = inhibition is -16.2% (inactive). The same measure, in the same setting: with `O=C(Nc1ccccc1-c1ccccc1)c1ccccc1[N+](=O)[O-]` the figure was -7.79% (inactive).

Turning to `COC1=CC(=O)OC(c2ccc(OC)cc2)C1` (stereo unspecified), the max response, negative = inhibition was 6.19% (inactive). Still for that read-out and setting: the same measure for `COc1ccc(CCn2cc3c(c2-c2ccc(Br)cc2)c(=O)n(C)c(=O)n3C)cc1OC`: -7.8% (inactive). As for `CC/C(O)=N\S(=O)(=O)c1ccc(N=NN(C)C)cc1`, the max response, negative = inhibition is 15.8% (inactive). With `CCC(CC)c1nnc(NC(=O)C2CCN(C(=O)c3ccco3)CC2)s1`, the Potency is 89.1 µM (active). As for `O=C(c1csnn1)N1CCC2(CC1)CN(c1ncccn1)C2`, the max response, negative = inhibition is -1.15% (inactive).

For the molecule `COc1ccc(OC)c(-n2c(-c3ccn[nH]3)n[nH]c2=S)c1`, the max response, negative = inhibition was -3.11% (inactive). On the same count and under the same terms, the same measure for `CNC(=O)c1csc(-c2ccccc2)n1`: 4.33% (inactive); for `CC(C)(C)c1ccc(S(=O)(=O)N2CCN(C(=O)c3cc(-c4ccc(Br)cc4)n[nH]3)CC2)cc1`: 0.49% (inactive).

For the molecule `CCOC(=O)c1cc2c(=O)n3ccccc3nc2n(CC2CCCO2)c1=NC(=O)c1ccc(C(C)(C)C)cc1` (stereo unspecified), the max response, negative = inhibition was -4.97% (inactive). In the case of `CCOc1ccc(NC(=O)c2c(NCc3cccc(OC)c3OC)sc3c2CCC3)cc1`, the max response, negative = inhibition is -0.323% (inactive). On the same count and under the same terms, with `CC(C)Cn1c(=O)c2ccccc2n2c(-c3cccc(Cl)c3)nnc12` the figure was 21.6% (inactive); with `CCCCOc1ccc(Cn2c(=O)oc3ccc(C)cc32)cc1OC`, -6.99% (inactive). Still for that read-out and setting: the same measure for `CC(=O)N1CCN(C(=O)c2cc(-c3ccc(C)o3)nc3ccccc23)CC1`: -3.82% (inactive); for `Cc1ccc(C(NC(=O)N2CCCC2)C(Cl)(Cl)Cl)cc1F` (stereo unspecified): 6.9% (inactive); for `C=CCOc1ccc(/C=N/NC(=O)C(C)Sc2ccccn2)cc1OCC` (stereo unspecified): -3.04% (inactive). On the same count and under the same terms, the same measure for `COc1cc(C(=O)Nc2ccc(OCc3cc(=O)n4ccc(C)cc4n3)cc2)cc(OC)c1OC`: 15.3% (inactive).

As for `Cc1ccn2c(Nc3ccc4c(c3)OCCO4)c(-c3ccc(C)s3)nc2c1`, the max response, negative = inhibition was -0.614% (inactive). Same read-out and setting: with `CN(C(=O)CSc1nc2ccc(NC(=O)COc3ccccc3)cc2s1)c1ccccc1` the figure was 3.21% (inactive); with `COc1ccc(CCN2C(=O)c3oc4cc(C)cc(C)c4c(=O)c3C2c2ccccc2F)cc1OC` (stereo unspecified), 4.42% (inactive). As for `N#Cc1c(N2CCCCC2)nc(N)c2c(N)nc(SCC(=O)O)cc12`, the Potency is 50.1 µM (active). For `Cc1ccccc1NC(=O)Cn1c(=O)n(CCCCC(=O)NCc2ccccc2Cl)c(=O)c2ccccc21`, the max response, negative = inhibition was -9.56% (inactive).

As for `N#Cc1c(-c2ccccc2)nc(SCc2cccc(C(F)(F)F)c2)[nH]c1=O`, the Potency is 79.4 µM (active). For the molecule `O=c1[nH]c2ccccc2n2c(-c3ccccc3)nnc12`, the Potency is 12.6 µM (active). Turning to `O=C(c1cccc(Br)c1)N1CCN(Cc2cc(=O)n3nc(-c4ccccc4)sc3n2)CC1`, the max response, negative = inhibition was 13% (inactive).

On to `C=CC(C1=CC(=O)C=CC1=O)c1ccc(O)cc1` (stereo unspecified), for which the Potency was 39.8 µM (active). On to `CCOC(=O)N1CCN(C(c2cccnc2)c2ccc3cccnc3c2O)CC1` (stereo unspecified), for which the Potency was 39.8 µM (active). As to `Cc1cc(C(=O)CCl)c(C)n1CC1COc2ccccc2O1` (stereo unspecified), the Potency was 89.1 µM (active). For `O=C(NC1=CC(=O)c2ccccc2C1=O)c1ccccc1`, the Potency was 11.2 µM (active). `Nc1nc2nc(Cl)[nH]c2c(=O)[nH]1`: the max response, negative = inhibition is -11.6% (inactive). Same read-out and setting: with `Cc1cccn2c(=O)c3cc(C(=O)NC4CCCCC4)sc3nc12` the figure was 8.23% (inactive). The same measure, in the same setting: with `COc1ccc(C(=O)NC(C)CCc2ccccc2)c(OC)c1` (stereo unspecified) the figure was -15.7% (inactive); with `O=c1n(Cc2cccc(C(F)(F)F)c2)c2ccccc2c2nc(-c3ccccc3)nn12`, -21.7% (inactive). Same read-out and setting: the same measure for `COC(=O)c1cccc(N2C(=O)C3C4C=CC(CC4)C3C2=O)c1` (stereo unspecified): 12.5% (inactive); for `Cc1ccc(-c2cnc(NCc3ccc(C(C)C)cc3)n2C)cc1`: -12.2% (inactive). For the molecule `O=c1[nH]c(SCc2cccc(F)c2)nc2ccccc12`, the max response, negative = inhibition is -6.23% (inactive). Consider `CCNc1ncc2ncc(=O)n(Cc3cccc(OC)c3)c2n1`, for which the Potency is 50.1 µM (active). In the case of `O=C(CSc1nc(-c2ccccc2)cs1)Nc1cccc([N+](=O)[O-])c1`, the max response, negative = inhibition was -15.3% (inactive). On the same count and under the same terms, with `O=C(O)c1ccccc1/C=N/Nc1ccc(S(=O)(=O)Nc2ccc(Cl)cc2)cc1[N+](=O)[O-]` the figure was -16.1% (inactive); with `Cc1c(Cl)cccc1-c1ccc(CNCCCSc2nnnn2C)o1`, 17.5% (inactive). Same read-out and setting: with `Cc1cccc(N2CCN(c3ccc(C(=O)O)cc3NC(=O)c3ccccc3F)CC2C)c1` (stereo unspecified) the figure was 1.51% (inactive). Take `O=C1N(Cc2ccccc2)c2ccc(Cl)cc2C1(O)c1c[nH]c2ccccc12` (stereo unspecified): the max response, negative = inhibition is -7.22% (inactive). Still for that read-out and setting: with `CCC(C(=O)Nc1ccc(C(C)C)cc1)c1ccccc1` (stereo unspecified) the figure was -16.3% (inactive); with `CC1=C(c2ccc(F)cc2)S(=O)(=O)N=C1N1CCC(C(=O)NCCc2ccccc2C)CC1`, 9.29% (inactive). Turning to `CN(C)N=Nc1ccc2nc[nH]c2c1`, the Potency was 35.5 µM (active). The same measure, in the same setting: the same measure for `CCOC(=O)C1Sc2[nH]c(=O)sc2C(c2ccc(Cl)cc2)C1C(=O)OCC` (stereo unspecified): 79.4 µM (active). As to `Cc1nc2ccn(Cc3cccnc3)c(=O)c2cc1C(=O)N1CCN(c2ccccc2F)CC1`, the max response, negative = inhibition is -2.65% (inactive). `Cc1ccc(Cl)cc1-n1ncc2c(N3CCC(C(N)=O)CC3)ncnc21`: the max response, negative = inhibition is -9.07% (inactive). The same measure, in the same setting: the same measure for `O=C(CSc1nccn1C1CCCC1)Nc1cc(C(F)(F)F)ccc1Cl`: 24.3% (inactive). Same read-out and setting: with `O=C(NC1CC(=O)N(c2ccc(F)cc2)C1)C1CCCCC1` (stereo unspecified) the figure was -2.82% (inactive); with `CCN(CC)CCNc1ncnc2c1cnn2-c1cc(Cl)ccc1C`, 11.7% (inactive). With `O=C(O)C(c1ccccc1)N1C(=O)/C(=C\c2ccc(-c3cccc(Cl)c3)o2)SC1=S` (stereo unspecified), the Potency is 79.4 µM (active).

For the molecule `CSc1ccccc1C(=O)Nc1cccc(C(C)=O)c1`, the Potency was 39.8 µM (active). On to `Cc1nn(-c2ccc(N3CCCCC3)nn2)c(C)c1CCC(=O)NCc1ccc(F)cc1`, for which the max response, negative = inhibition was 11.6% (inactive). In the case of `CCOc1ccc(-n2c(N)c(C(=O)NCC3CCCO3)sc2=S)cc1` (stereo unspecified), the Potency was 79.4 µM (active).

Regarding `COc1ccc(Cl)cc1NC(=O)CSc1nc(=O)[nH]c2c1CCCC2`, the max response, negative = inhibition is -3.46% (inactive). `COc1ccc(NS(=O)(=O)c2ccc(N3CCOCC3)c(NC(=O)/C=C/C(=O)O)c2)cc1`: the max response, negative = inhibition was 1.49% (inactive). Still for that read-out and setting: the same measure for `O=C(Nc1cccc([N+](=O)[O-])c1)N1CCc2ccccc2C1`: 5.4% (inactive); for `O=C(NNC(=O)c1ccc2ccccc2c1)c1ccc(Cl)cc1`: 18.2% (inactive); for `O=C(c1cc(-c2ccc(Cl)cc2)on1)N1CCN(c2ccccc2)CC1`: 0.117% (inactive).

With `Cc1ccc(NC(=O)C(=O)NCC(c2cccnc2)N2CCOCC2)cc1` (stereo unspecified), the max response, negative = inhibition is 7.68% (inactive). Same read-out and setting: with `O=C(NC1CC(=O)N(c2ccc(Cl)cc2)C1)C1CCCC1` (stereo unspecified) the figure was -5.32% (inactive). Regarding `O=c1c(O)c(Br)ccc2c(Br)c(O)c(O)c(O)c12`, the Potency was 7.94 µM (active). Take `O=C(OCc1cc(Cl)ccc1OC(F)F)c1cccnc1`: the max response, negative = inhibition is 3.25% (inactive). Same read-out and setting: with `C=C(C)C1CC=C(CO)CC1` (stereo unspecified) the figure was 1.87% (inactive). On the same count and under the same terms, with `O=C1N=C(N2CCc3ccccc3C2)S/C1=C\c1ccc(O)cc1` the figure was 17.3% (inactive); with `Cc1ccc(-c2nnc3c4ccccc4c(C)nn23)cc1NC(=O)c1cccc(Br)c1`, -6.72% (inactive). On to `CCOc1cc(C(=O)Nc2nnc3n2CCS3)cc(OCC)c1OCC`, for which the max response, negative = inhibition is -8% (inactive). Turning to `O=c1cnc2cnc(Nc3ccccc3)nc2n1Cc1ccc(F)cc1`, the max response, negative = inhibition is -4.57% (inactive).

Regarding `CCCCS(=O)(=O)c1oc(-c2cccs2)nc1S(=O)(=O)c1ccccc1`, the Potency was 10 µM (active). For `CC(C)c1ccc(NC(=S)NNc2ccc(Cl)c(C(=O)O)c2)cc1`, the Potency is 39.8 µM (active). In the case of `Cc1cc(C)c(-c2n[nH]c3c2C(c2ccccc2F)N(CCO)C3=O)c(O)c1` (stereo unspecified), the max response, negative = inhibition is 7.23% (inactive). Regarding `Cc1ccc(OCC(=O)Nc2ccc(OCc3cc(=O)n4c(C)csc4n3)cc2)cc1C`, the max response, negative = inhibition is -8.2% (inactive). Turning to `CCOC(=O)c1c(C)[nH]c(CCC(=O)Nc2ccc(OC)c(OC)c2)c1C`, the max response, negative = inhibition is -6.79% (inactive). The same measure, in the same setting: the same measure for `CCCCC/C=C\C/C=C\CCCCCCCCCC(N)=O`: -2.13% (inactive). As for `O=[N+]([O-])c1ccccc1SNc1ccccn1`, the max response, negative = inhibition was -25% (inactive). Same read-out and setting: with `Cc1nnc(NC(=O)C(c2ccccc2)c2ccccc2)s1` the figure was 13.7% (inactive); with `COc1ccc(CNC(=O)CSc2nc3ccccc3nc2Cc2ccccc2)cc1`, -10.7% (inactive).

Regarding `CC(C)=CCN1CCC2(CCc3ccccc32)CC1`, the max response, negative = inhibition is 10% (inactive).

As for `O=C(Cn1nc(CNc2ccc(Cl)cc2)[n+]2c1CCCCC2)c1ccc(Cl)cc1`, the Potency was 79.4 µM (active). As for `O=c1[nH]c(/C=C\c2cccc(C(F)(F)F)c2)nc(O)c1[N+](=O)[O-]`, the Potency is 44.7 µM (active). With `O=C(O)c1ccc(CSc2nc3cccnc3n2Cc2cccc(F)c2)cc1`, the max response, negative = inhibition is 9.37% (inactive). As to `CCOc1ccc(N(CC)C(=O)c2noc3c2COc2ccc(C)cc2-3)cc1`, the max response, negative = inhibition was 8.55% (inactive). Same read-out and setting: with `CSc1nc(N(C)NC(=O)c2cccc(C)c2)c2ccccc2n1` the figure was 6.12% (inactive); with `O=C(Cn1nc(C(F)(F)F)c2c1CCCC2)Nc1ccc(Cl)cc1`, 4.81% (inactive).
